Where a structure was tested more than once in an assay, its records may differ in their call. The source made the active and inactive calls. How the source made its calls: active means hit-call score of the fitted dose curve at least 0.9, where 1 is the maximum; inactive means score below 0.9.
Biological target: Transcription factor E2F1 (Homo sapiens) (UniProt Q01094)
Assay: ATG_E2F_CIS: Attagene CIS-FACTORIAL HepG2 Assay for human E2F Transcription Factor 1 (AID 2282935)
Details: HepG2 Attagene cis-reporter, E2F reporter RNA transcripts; actives raise or lower the signal
Procedure: ATG_CIS is a cell-based, multiplexed-readout assay that uses HepG2, a human liver cell line, with measurements taken at 24 hours after chemical dosing in a 24-well plate.ATG_E2F_CIS is one of 52 assay component(s) measured or calculated from the ATG_CIS assay. It is designed to make measurements of mRNA induction, a form of inducible reporter, as detected with fluorescence intensity signals by Reverse transcription polymerase chain reaction (RT-PCR) and Capillary electrophoresis technology.Data from the assay component ATG_E2F_CIS was analyzed into 1 assay endpoint. This assay endpoint, ATG_E2F_CIS, was analyzed with bidirectional fitting relative to DMSO as the negative control and baseline of activity. Using a type of inducible reporter, measures of mRNA for gain or loss-of-signal activity can be used to understand the reporter gene at the transcription factor-level as they relate to the gene E2F1. Furthermore, this assay endpoint can be referred to as a primary readout, because this assay has produced multiple assay endpoints where this one serves a reporter gene function. To generalize the intended target to other relatable targets, this assay endpoint is annotated to the dna binding intended target family, where the subfamily is E2F transcription factor.
Human liver HepG2 cells are transiently transfected with multiple reporter transcription units (MRTUs) in 6-well plates using FuGene 6 reagent (Roche; 3 ml FuGene/1 mg DNA). The MRTU constructs are regulated by a cis-regulating element (promoter). […] A major difference between the CIS and TRANS system is that in CIS activities of endogenous TFs are measured, whereas the TRANS assay evaluates changes in activities of exogenous, chimeric NR-Gal4 proteins. […] At the end of 24 hour incubation, total RNA was isolated using TriZol reagent (Invitrogen). The isolated RNA is then reverse-transcribed using oligo(dT) primer and Mo-MLV reverse transcriptase (Invitrogen) with DNAse I (Ambion) treatment for 30 min. The one-tenth of the produced cDNA was amplified by PCR using Taq DNA polymerase (Invitrogen) and two reporter sequence-specific primers. The PCR products were fluorescently labeled by primer extension with 6-arboxyfluorescein (6-FAM) 5'-labeled reporter sequence-specific primer (2 min at 95 C, 20 s at 68 C and 10 min at 72 C) and these products were digested with 5U of HpaI (New England Biolabs) for 2h at 37 C. The fragments were purified using Qiaquick PCR columns (Qiagen), analyzed on an ABI 3130xL genetic analyzer (Applied Biosystems) with peak positions identified by using a set of X-rhodamine (ROX)-labeled MapMarker1000 molecular weight standards (BioVentures). The raw capillary electrophoresis data was processed using Attagraph software (Attagene).

Sequence of Transcription factor E2F1 (Homo sapiens) (Q01094 whole entry, looked up): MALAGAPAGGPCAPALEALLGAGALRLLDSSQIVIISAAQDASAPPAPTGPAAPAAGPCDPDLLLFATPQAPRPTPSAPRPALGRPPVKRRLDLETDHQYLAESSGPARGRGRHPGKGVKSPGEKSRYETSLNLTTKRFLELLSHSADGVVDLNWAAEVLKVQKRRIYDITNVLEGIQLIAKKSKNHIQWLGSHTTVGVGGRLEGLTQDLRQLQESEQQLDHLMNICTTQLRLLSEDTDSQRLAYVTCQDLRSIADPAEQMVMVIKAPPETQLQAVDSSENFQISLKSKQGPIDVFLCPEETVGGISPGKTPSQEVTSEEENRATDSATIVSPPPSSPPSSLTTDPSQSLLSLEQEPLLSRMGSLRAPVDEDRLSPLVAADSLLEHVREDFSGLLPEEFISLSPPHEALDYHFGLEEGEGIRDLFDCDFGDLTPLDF

outcome, inactive:
OC12N=C(c3ccccc3)SC1Cc1cc(Cl)ccc12 (stereo not given)
CCCCOC(=O)c1ccc(O)cc1
CCCCCCCCN(C)CCCCCCCC
O=C(OCCCCCCOC(=O)c1ccccc1)c1ccccc1
Cc1ncc(CO)c(CO)c1O
CCCCCc1ccc(N)cc1
CCCC(=O)OCCC(C)C
CC(C)(O)c1ccc(CNC(=O)c2cccnc2Oc2ccc3nonc3c2)cc1
CCOC(=O)O[C@H](C)OC(=O)c1ccc2c(c1)cc(C(=O)NC1CCN(C(C)C)CC1)n2Cc1cc(-c2ccc(Cl)s2)on1
O=c1c(-c2ccc(O)cc2)coc2cc(O)cc(O)c12
CCCCCCCCCC(=O)O
CCCCCCCC[Si](OCC)(OCC)OCC
C[C@]12CC[C@@H]3c4ccc(O)cc4CC[C@H]3[C@@H]1CC[C@H]2O
Cc1cc(F)ccc1-c1cc(N2CC[C@@H](O)[C@H]2CO)ncc1N(C)C(=O)C(C)(C)c1cc(C(F)(F)F)cc(C(F)(F)F)c1
CC1(C)NC(=O)N(c2ccc([N+](=O)[O-])c(C(F)(F)F)c2)C1=O
CC(C)(c1cc(Br)c(O)c(Br)c1)c1cc(Br)c(O)c(Br)c1
CC(O)CC(C)(C)O (stereo not given)
O=c1[nH]sc2ccccc12
O=CCCCC=O
c1ccc2ccccc2c1
Clc1ccccc1C(c1ccccc1)(c1ccccc1)n1ccnc1
Oc1ccccc1
Cc1ccc(C(C)C)cc1
O=C1CCC(C2CCCCC2)CC1
CC1=CC(=O)/C(=C(/C)O)C(=O)O1
Cc1oc2c(NC(=O)c3c(Cl)cccc3Cl)cccc2c1C(C)(C)O
Cc1cccc2ccccc12
Clc1cc(Cl)c2c(c1)N=C1CCCCCN1C2
CN(C)C(=O)C1(N2CCCCC2)CCN(CC[C@@]2(c3ccc(Cl)c(Cl)c3)CN(C(=O)c3ccccc3)CCO2)CC1
O=C(O)c1ccccc1C(=O)OCc1ccccc1
Cc1ccc2oc(CN(Cc3ccccc3)C(=O)Nc3c(F)cc(F)cc3F)c(-c3ccc(Cl)cc3)c2c1
CC/C(=C(/CC)c1ccc(O)cc1)c1ccc(O)cc1
O=C(O)c1ccccc1-n1cc(C(=O)O)c(=O)c2cc(Nc3c(F)cc(F)cc3Cl)c(Cl)cc21
CCO[Si](CCCNC(N)=O)(OCC)OCC
O=C(Nc1ccc(Cl)cc1)Nc1ccc(Cl)c(Cl)c1
CCN(Cc1cccc(S(=O)(=O)O)c1)c1ccc(C(=C2C=CC(=[N+](CC)Cc3cccc(S(=O)(=O)O)c3)C=C2)c2ccccc2S(=O)(=O)[O-])cc1
CCCCCCCCOC(=O)c1cc(O)c(O)c(O)c1
Oc1ccc2ccccc2c1

AC50, active:
CCCCCCCC[Si](OCC)(OCC)OCC 153 µM
CCCOC(=O)c1cc(O)c(O)c(O)c1 169 µM

Reference: PubChem BioAssay (EPA / NIEHS)
